# Where “and” joins values, the source holds several entries; their conditions need not be identical. Identical values can stand only once. Calls of active or inactive are those of the source. The calls were made as follows: active = hit-call score of the fitted dose curve at least 0.9, where 1 is the maximum; inactive = score below 0.9.
# Assay: BSK_3C_Vis: BioMAP Diversity Plus: 3C Assay for Morphology Visualization (AID 2283025);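 also: fitted both ways so gain or loss versus DMSO counts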
# Settings: primary human endothelial cells (HUVEC)
# Protocol: BSK_3C is a cell-based, multiplexed-readout assay that uses umbilical vein endothelium, a human vascular primary cell, with measurements taken at 24 hours after chemical dosing in a 96-well plate.BSK_3C_Vis is an assay component measured in the BSK_3C assay. It measures NA related to cell morphology using light microscopy technology.Data from the assay component BSK_3C_Vis was analyzed into 1 assay endpoint. This assay endpoint, BSK_3C_Vis, was analyzed with bidirectional fitting relative to DMSO as the negative control and baseline of activity. Using a type of morphology reporter, gain or loss-of-signal activity can be used to understand changes in the background control. Furthermore, this assay endpoint can be referred to as a secondary readout, because this assay has produced multiple assay endpoints where this one serves a background control function. To generalize the intended target to other relatable targets, this assay endpoint is annotated to the cell morphology intended target family, where the subfamily is cell conformation.
# The levels of cell surface (or secreted, indicated by the prefix "s") biomarker endpoints were measured by ELISA. Overt cytotoxicity to cells in confluent adherent cultures (all systems other than the BT system) was assessed by measuring total protein levels using sulforhodamine B (SRB) staining in parallel cultures at the time of biomarker measurements, indicated as SRB endpoints. For proliferation assays for adherent cell types, individual cell types are cultured at sub-confluence and relative cell numbers quantified by SRB staining at time points optimized for each system (48 h: 3C and CASM3C systems; 72 h: BT and HDF3CGF systems; 96 h: SAg system). SRB was performed by staining cells with 0.1% SRB after fixation with 10% TCA and reading wells at 560 nm.Viability and proliferation of PBMC (T cells) was quantified by Alamar Blue reduction for the SAg and BT systems. For PBMC viability (referred to as PBMC Cytotoxicity within the assay endpoint names), cells were plated (75,000/well in a 96-well plate) and then chemical samples added for 1 h before addition of activators, SEB and TSST-1 (20 ng/mL final concentration each). Cells were incubated for 90 h. Then, Alamar Blue (20 uL/well) (Invitrogen, Cat DAL1100) was added for 6 h, and the plates were read with a fluorescence microplate reader at 546/580 nm (excitation/emission). For PBMC proliferation, cells were plated and activated as above but incubated for only 16 h prior to addition of Alamar Blue. Plates were read after 6 h.
SMILES,AC50,outcome
C=C1CC/C=C(\C)CC[C@@H]2[C@@H]1CC2(C)C,14.5 µM (active),–
CC=CC(=O)C1=C(C)C=CCC1(C)C,–,inactive
O=S1(=O)CC(Cl)(Cl)C(Cl)(Cl)C1,20 µM (active),–
C#C[C@]1(O)CC[C@H]2[C@@H]3CCc4cc(O)ccc4[C@H]3CC[C@@]21C,9.8 µM (active),–
CC(=O)CCC=C(C)CCC=C(C)C,–,inactive
CCOC(=O)C=Cc1ccccc1,–,inactive
NC(=O)c1c(Cl)cccc1Cl,–,inactive
CC(=O)OC(C)(C)C1CC=C(C)CC1 (stereo unspecified),38.9 µM (active),–
CCC(=O)OCC=Cc1ccccc1,–,inactive
COC(=O)c1ccc(C(=O)OC)cc1,–,inactive
CC1(C)[C@H](C=C(Cl)Cl)[C@H]1C(=O)OCc1cccc(Oc2ccccc2)c1,–,inactive
CC(=O)OCC=C(C)CCC=C(C)CCC=C(C)C,–,inactive
C=C(C)C(N)=O,–,inactive
c1ccc2c(c1)-c1ccc3ccc4cccc5cc-2c1c3c45,4.52 µM (active),–
C=CC(=O)OCC(CO)(COC(=O)C=C)COC(=O)C=C,0.174 µM (active),–
C[C@]12CC[C@@H]3c4ccc(O)cc4CC[C@H]3[C@@H]1CC[C@@H]2O,13.7 µM (active),–

SMILES,AC50,outcome
O=C(c1ccc(OCCN2CCCCC2)cc1)c1c(-c2ccc(O)cc2)sc2cc(O)ccc12,22.3 µM (active),–
COc1ccccc1NC(=O)CC(C)=O,–,inactive
CC/C(=C(\c1ccccc1)c1ccc(OCCN(C)C)cc1)c1ccccc1,4.76 µM (active) and 5.36 µM (active),–
CC(C)Cc1ccc(C(C)C(=O)O)cc1 (stereo unspecified),–,inactive
O=C1OC2(c3ccc(O)cc3Oc3cc(O)ccc32)c2ccccc21,–,inactive
CC(C)(C)c1cccc(O)c1,–,inactive
CC1=CC(C)C(C=O)C(C)C1 (stereo unspecified) (tested in a mixture with another compound),–,inactive
CCCCCCCC1CCCC1=O (stereo unspecified),37.8 µM (active),–
CCOC(=O)CCCCCCCCC(=O)OCC,–,inactive
CCCCCCCCCCCCS,20 µM (active),–
CCCCCCCCCC(=O)OCC,14.1 µM (active),–
Nc1ccc(N)c([N+](=O)[O-])c1,–,inactive
CCCCOCCOCCO,–,inactive
c1ccc(Sc2ccccc2)cc1,37.8 µM (active),–
OCCN1CCOCC1,–,inactive

# — PubChem BioAssay (EPA / NIEHS)
